The campaign covered roughly 360,000 compounds. About 810 (0.23%) were called active. Only a selection was taken, and actives are over-represented in it overall. Unmarked numbers belong to inactive results. No stated cut-off is given here; in the data, active means potentiation above about 50%; inconclusive means mostly about 30% to 49%; inactive means weaker than that.

Chain of D(2) dopamine receptor (Homo sapiens) (P14416 whole entry, looked up): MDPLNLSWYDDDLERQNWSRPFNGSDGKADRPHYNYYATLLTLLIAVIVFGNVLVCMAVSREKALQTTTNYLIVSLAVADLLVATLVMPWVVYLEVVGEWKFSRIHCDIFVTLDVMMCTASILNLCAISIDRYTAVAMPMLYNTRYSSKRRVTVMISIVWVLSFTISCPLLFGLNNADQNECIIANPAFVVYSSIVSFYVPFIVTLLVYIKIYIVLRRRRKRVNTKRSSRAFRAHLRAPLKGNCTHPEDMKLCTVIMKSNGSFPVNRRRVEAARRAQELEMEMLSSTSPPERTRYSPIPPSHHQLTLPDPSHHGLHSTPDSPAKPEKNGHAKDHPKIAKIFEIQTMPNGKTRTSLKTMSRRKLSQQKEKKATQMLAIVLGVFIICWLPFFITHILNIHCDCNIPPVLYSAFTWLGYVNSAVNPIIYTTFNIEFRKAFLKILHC

This assay concerns the target D(2) dopamine receptor (Homo sapiens) (UniProt P14416). Nature of the assay: Beta-Arrestin HTS for Positive Allosteric Modulators of the Human D2 Dopamine Receptor: Potentiators. The conditions noted are these: DiscoveRx D2 beta-arrestin cells, luminescence, 90 min; hits give high values; 100% = 57 uM dopamine signal. An excerpt:
There is great interest in identifying small molecule ligands for G-protein coupled receptors (GPCRs) as nearly 50% of all FDA-approved drugs target these important receptor proteins. […] Amongst the dopamine receptors (DARs), the D2 is arguably one of the most validated drug targets in neurology and psychiatry. For instance, all receptor-based antiparkinsonian drugs primarily work via stimulating the D2 DAR, whereas all FDA-approved antipsychotic agents are antagonists of this receptor. The D2 DAR is also therapeutically targeted in other disorders such as restless legs syndrome, tardive dyskinesia, Tourette's syndrome, and hyperprolactinemia.
To this end, a miniaturized qHTS screen was developed to be screened against the Molecular Libraries Small Molecule Repository (MLSMR). This assay seeks to identify potentiators against the D2 DAR.
NIH Molecular Libraries Probe Production Network [MLPCN]
NIH Chemical Genomics Center [NCGC]
PI Name: David Sibley, National Institutes of Neurological Disorders and Stroke
DiscoveRx D2 cells were thawed from frozen stock and seeded at 2,100 cells/ 3 uL/well media (DiscoveRx Plating Reagent 2) with MultiDrop Combi dispenser (Thermo Scientific, Logan, UT) onto white tissue culture treated 1536-well Aurora plates (Brooks Automation, Chelmsford, MA) and allowed to attach overnight at 37 deg C, 5% CO2. Next, 23 nL/well of compound solutions in DMSO were added with a pintool transfer (Kalypsis, San Diego, CA). As the positive control, 1 uL/well dopamine (EC100, 57 uM final concentration) diluted in buffer (HBSS + 10 mM HEPES + SMB + 0.1 %Tween-20) was dispensed to 1 column of each plate. EC20 (Dopamine at 50 nM final concentration) was dispensed to the rest of the plate except columns 1 &2 which were used as negative control (EC=0, buffer only), 1 uL/well as well. The cells were stimulated by compounds and dopamine for 90 minutes at 37 deg C, 5% CO2, after which 1.5 uL/well of DiscoveRx detection reagent was added with BioRAPTR FRD dispenser. The detection reagent was prepared by mixing of Galacton Star Substrate, Emerald II solution and PathHunter buffer (supplied by the assay kit) together at 1:5:19 proportion accordingly just prior to dispensing. The plates were incubated at ambient temperature for 1 hour and then the luminescent signal was read on ViewLux plate reader (PerkinElmer, Waltham, MA).
Regarding `COC(=O)C(NC(=O)c1ccc(OC)cc1)(Nc1ncc(S(=O)(=O)c2ccc([N+](=O)[O-])cc2)s1)C(F)(F)F` (centres undefined), the potentiation was 65.4% (active).

As to `CCCCC(=O)N1CC2(C)CN(C(=O)CCCC)CC(C)(C1)C2=O`, the potentiation was 12.6%.

Consider `C[C@@H](NC(=O)[C@@H]1Cc2ccccc2CN1)C(=O)NC1CCCC1`, for which the potentiation was -3.01%.

Turning to `O=C(NCc1cc(F)cc(C(F)(F)F)c1)C1CCC(=O)N(C2CCCC2)C1` (centres undefined), the potentiation is 2.66%.

For `COc1ccc(OC)c(S(=O)(=O)N2CCCC(C(=O)N3CCC(C(N)=O)CC3)C2)c1` (centres undefined), the potentiation is 7.76%.

In the case of `CCOC(=O)CN(C(=O)COc1nc(C)cc(C)c1C#N)c1ccc(Cl)cc1`, the potentiation was -3.59%.

Turning to `COc1ccc(S(=O)(=O)NC2(C(F)(F)F)N=C3SCCN3C2=O)cc1` (centres undefined), the potentiation was -9.42%.

Take `COc1cccc2oc(CCc3ccccc3)cc(=O)c12`: the potentiation is -6.37%.

As to `Cc1ccc(S(=O)(=O)N2CCC3(CC2)OCCO3)c(C)c1`, the potentiation was -6.31%.

With `COc1cccc(CNc2ncc(-c3ccccc3)n2C)c1`, the potentiation was -30.3%.

For the compound `O=C(Nc1ccccc1F)c1ccc(Cn2cc(Br)cn2)cc1`, the potentiation is -6.63%.

Turning to `O=C(Nc1ccnn1C1CCN(C/C=C/c2ccc(F)cc2)CC1)C1CCCC1`, the potentiation was -11%.

Take `CCOc1ccc(CCNC(=O)COC(=O)c2ccc(C)c(S(=O)(=O)N3CCOCC3)c2)cc1OCC`: the potentiation was 1.76%.

For the compound `O=C(Nc1ccc2cn[nH]c2c1)c1ccc(S(=O)(=O)N2CCOCC2)cc1`, the potentiation is -3.76%.

With `S=C(Nc1cccc(Cl)c1)Nc1ccc2cn[nH]c2c1`, the potentiation is 60.4% (active).

As for `COCCCn1c(C(=O)NC2CCCCC2)cc2c(=O)n3cccc(C)c3nc21`, the potentiation is -4.49%.

For `COc1cccc(NC(=O)C2(C)CCN2C(=O)CCC2CCCC2)c1` (centres undefined), the potentiation is -1.05%.

Regarding `Cc1ccc(S(=O)(=O)N(CCCN(C)C)Cc2ccc3c(c2)OCO3)cc1`, the potentiation was -10.1%.

For the compound `CC(=O)Nc1ccc(S(=O)(=O)Oc2ccc(/C=N/N=C3/NC(=O)C(CC(=O)O)S3)cc2)cc1` (centres undefined), the potentiation is 1.2%.

Regarding `CC(C)CCNC(=O)C1CCC(CNc2c(N3CCC(C)CC3)c(=O)c2=O)CC1` (centres undefined), the potentiation was -6.3%.

As for `COc1ccc(CCn2ccc(O)c(Cc3ccc(Cl)cc3Cl)c2=O)cc1OC`, the potentiation is -38.7%.

For the compound `COc1ccc(C(C)(O)c2nc(-c3ccc(C)c(C)c3)cs2)cc1` (centres undefined), the potentiation is -10.5%.

In the case of `Cc1coc2c(O)cc3c(c12)OC1(N2CCCCC2)C(=O)NCCCC31` (centres undefined), the potentiation was 70.8% (active).

Take `COc1cc([N+](=O)[O-])cc([N+](=O)[O-])c1NC(=O)N1CCOCC1`: the potentiation was -13.5%.

In the case of `CC12CN3CCN(CC(C3)/C1=N\NC(=O)c1ccccc1N)C2`, the potentiation was -0.591%.

Regarding `CN1OC[C@@H]2CN(C(=O)C(C)(C)C)[C@H](c3ccc(-n4ccnc4)cc3)C[C@@H]21`, the potentiation is -5.65%.

For `C=C(C)CSc1nc(N)c2c3c(sc2n1)CCC3`, the potentiation was -7.64%.

Consider `Cc1ccc(OCc2nnc(SC3CCc4ccccc4C3=O)n2C)cc1` (centres undefined), for which the potentiation is 51.4% (active).

On to `CCC(C)c1ccccc1NC(=O)CN(C)CC(=O)Nc1ccccc1SC` (centres undefined), for which the potentiation was 1.68%.

For the compound `COC(=O)c1cc(Oc2ccc(S(=O)(=O)N3CCOCC3)cc2[N+](=O)[O-])cc(C(=O)OC)c1`, the potentiation was -0.101%.

Regarding `O=C(c1cccnc1)N(c1cc2sc(=O)oc2c2ccccc12)S(=O)(=O)c1ccccc1`, the potentiation was 61.6% (active).

Take `COc1ccc(CCNC(=O)CCn2c(=O)c3ccccc3n(CC(=O)NCC3CCCO3)c2=O)cc1OC` (centres undefined): the potentiation was -2.84%.

On to `CCOC(=O)c1cc(-c2sc(NC(=O)c3ccccc3)nc2C)n(-c2ccc(Br)cc2)n1`, for which the potentiation is 2.35%.

As to `O=C(COc1ccc(/C=N/NC(=O)c2ccc(O)cc2)cc1)Nc1ccc([N+](=O)[O-])cc1`, the potentiation was -4.2%.

For the compound `CCOC(=O)C1(Cc2cccc(OC)c2)CCN(Cc2csc(C(C)=O)c2)CC1`, the potentiation was -21.6%.

Consider `Nc1nc(CSc2nnnn2-c2ccccc2)nc(Nc2ccccc2)n1`, for which the potentiation is 4.76%.

Consider `CCCCn1c(N)c(N(CCC(C)C)C(=O)c2ccc(COc3ccccc3)o2)c(=O)[nH]c1=O`, for which the potentiation was -0.984%.

Take `O=C(O)CCCC(=O)Nc1ccccc1-n1ccnc1`: the potentiation was -9.58%.

Regarding `CC1(C)NC(=O)N(CC(=O)Nc2cc(C(F)(F)F)cc(C(F)(F)F)c2)C1=O`, the potentiation is 1.66%.

As for `COc1ccc(-c2nnc(SC(=O)N3c4ccccc4Sc4ccccc43)o2)cc1`, the potentiation is 72.5% (active).

With `CC(=O)Nc1cc(-c2ccc(N3CCN(C)CC3)cc2)cn2c(-c3cccc(C(=O)N(C)C)c3)cnc12`, the potentiation is -8.12%.

`COCCCNC(=O)Cn1c(=O)n(Cc2ccccc2Cl)c(=O)c2cc(OC)c(OC)cc21`: the potentiation was -14.1%.

Take `O=C(Nc1ccccc1F)c1ccccc1-c1ccc(C(F)(F)F)cc1`: the potentiation is -15.1%.

`COC(=O)c1cc(S(=O)(=O)N2CCC(C(N)=O)CC2)oc1C`: the potentiation is -5.83%.

Take `O=S(=O)(Cc1cc(Cl)nc(-c2cccnc2)n1)c1ccccc1`: the potentiation was 11.9%.

Take `Cc1ccc(N(CC(=O)NCC2CCCO2)C(=O)CNS(=O)(=O)c2ccc(Cl)cc2)cc1` (centres undefined): the potentiation was 0.715%.

`CC1CCN(C(=S)c2cccc([N+](=O)[O-])c2)CC1`: the potentiation is -3.98%.

Consider `CC1=C(C(=O)N(C(C)C)C(C)C)CC(CC(=O)NCCCCc2ccccc2)C(=O)N1CCC1=CCCCC1` (centres undefined), for which the potentiation was -4.46%.

Regarding `COc1ccc(C(=O)C[n+]2ccc(N)c(C)c2C)cc1`, the potentiation is -3.23%.

As for `CC1=C(C(=O)N(C(C)C)C(C)C)CC(CC(=O)NCC2CCCCC2)C(=O)N1Cc1ccccc1` (centres undefined), the potentiation is 1.77%.

Turning to `COc1ccc(-c2nnc(SC(C)C(=O)NC3CC3)o2)cc1` (centres undefined), the potentiation is 0.965%.

Take `CCCC(=O)N1c2ccc(-c3csc(N)n3)cc2CC1C` (centres undefined): the potentiation was -21.2%.

Consider `COc1ccccc1C(=O)Nc1ccc(OCc2nnc3c4ccccc4c(C)nn23)cc1`, for which the potentiation was 9.9%.

Turning to `Cc1cc(N2CCCC2=O)cc(C)c1S(N)(=O)=O`, the potentiation is -18.2%.

With `COc1ccc(O)c(C(=O)c2cnc3c(c2)c(-c2ccc(F)cc2)c(C#N)c(=O)n3C)c1`, the potentiation was 11.8%.

As to `COCCn1c(=O)[nH]c(=O)c2cc(C(=O)c3cc(OC)ccc3O)cnc21`, the potentiation is -0.0764%.

On to `CC(=O)NC1=NC(=O)CS1`, for which the potentiation is -7.96%.

Take `O=C(NCCCn1ccnc1)C(=O)NCC1OCCN1S(=O)(=O)c1cc(F)ccc1F` (centres undefined): the potentiation was -2.44%.

As for `CCNC(=O)C1(C)CCN(C(=O)c2ccccc2)C1` (centres undefined), the potentiation is -7.31%.

As to `CCCN(CC1CC1)C(=O)COC(=O)c1ccc(C)cc1O`, the potentiation was -24.9%.

As for `NC(N)=Nc1nc(-c2ccccc2)c2cc(Cl)ccc2n1`, the potentiation is -62.5%.

On to `Cc1ccc(NC(=O)CS(=O)CC(=O)N(c2ccccc2)C(C)C(=O)NC2CCCC2)cc1` (centres undefined), for which the potentiation is -14.4%.

Take `COc1ccccc1Cc1c(-c2ccc(Cl)cc2)nc2ccc(Cl)cn12`: the potentiation was -4.81%.

In the case of `Cn1c(=NC(=O)c2ccc3c(c2)OCCO3)sc2cc(S(C)(=O)=O)ccc21`, the potentiation was -10.1%.

With `CC1(C)CC(=O)C(C=NCc2cccnc2)=C(O)C1`, the potentiation was 0.0734%.

As to `Cc1cc([N+](=O)[O-])nn1CC(=O)Nc1ccc(Cc2ccncc2)cc1`, the potentiation was -10.7%.

As for `NC1=NC(c2ccc([N+](=O)[O-])cc2)N(c2ccc(F)cc2)C(N)=N1` (centres undefined), the potentiation was 0.113%.

Turning to `CN(CC(=O)Nc1c(Cl)cccc1Cl)C(=O)CC1OC(=O)c2ccccc21` (centres undefined), the potentiation is -2.61%.

Consider `CCCCN1C(=S)NC[C@@H]1C(C)CC` (some centres undefined), for which the potentiation is -1.6%.

For the compound `COc1cc2c(cc1OC)CN(C(C)C(=O)Nc1cccc(S(=O)(=O)N3CCOCC3)c1)CC2` (centres undefined), the potentiation was -31.3%.

Turning to `CC(C)(C)C(=O)OCc1nc(-c2ccc(O)c(O)c2)cs1`, the potentiation was 70.4% (active).

As for `O=C(Cc1c[nH]c2ccccc12)N/N=C/c1cccc(F)c1`, the potentiation is -9.63%.

`CC(=O)NC(C)(C)C1CC=C(C)/C(=N\O)C1` (centres undefined): the potentiation was -2.42%.

Regarding `Nc1nc(SCC(=O)NCCN2CCOCC2)nc2sc3c(c12)CCC3`, the potentiation is -8.51%.

For `CCN(CC)P(=O)(Nc1ccc(SC(F)F)cc1)c1ccc(N(C)C)cc1NC(=O)c1ccco1` (centres undefined), the potentiation is -7.82%.

As to `N/C(=N\OC(=O)Cc1ccccc1[N+](=O)[O-])c1ccc(Br)cc1`, the potentiation is 18.7%.

For `CCc1ccnc(NC(=O)Nc2ccc(OCc3ccccc3)cc2)c1`, the potentiation is -1.75%.

Turning to `COc1cccc2c1C(=O)c1c(O)c3c(c(O)c1C2=O)CC(O)(C(C)=NNC(=O)c1ccc(Cl)c(Cl)c1)CC3OC1CC(N)C(O)C(C)O1` (centres undefined), the potentiation is -9.55%.

For `Oc1ccc(-c2onc3ccc(Cl)cc23)cc1`, the potentiation is 50.4% (active).

Consider `O=C1Nc2ccc(Br)cc2/C1=N/N=C/C1=C(N2CCOCC2)C(=C\c2ccccc2)/CC1`, for which the potentiation was -26.8%.

As to `CC(C)(C)C1CCc2c(sc3nc(SCC(N)=O)nc(N)c23)C1` (centres undefined), the potentiation was 58.8% (active).

Regarding `O=C(Oc1ccc(Br)cc1C(=S)N1CCOCC1)c1cccc([N+](=O)[O-])c1`, the potentiation was -0.594%.

Turning to `COC(=O)[C@]1(C)N[C@H](c2ccc(-c3ccc(Cl)c(Cl)c3)cc2)[C@@H]2C(=O)N(C)C(=O)[C@@H]21`, the potentiation is -3.41%.

For the compound `CCOCC(=O)Nc1ncc(S(=O)(=O)c2ccc([N+](=O)[O-])cc2)s1`, the potentiation was 24.1%.

`O=C(CCSc1ccccc1)NCCSc1ccccn1`: the potentiation is -0.984%.

`Cc1nn(CC(=O)Nc2ccc(C#N)cc2)c(C)c1[N+](=O)[O-]`: the potentiation is -8.67%.

Consider `CC(NC(=O)CC1SC(N)=NC1=O)c1ccccc1` (centres undefined), for which the potentiation is -0.5%.

For the compound `O=c1[nH]c(=S)[nH]c(O)c1/C=C1\C=Nc2ccccc21`, the potentiation was -32.7%.

Consider `CCO[C@@H]1OC(C(=O)NC2CC2)=C[C@H](C)[C@H]1CCCO`, for which the potentiation is -6.01%.
